Bioassay records (PubChem)
Rows were chosen to be rich in hits. Some 2.4% of all compounds tested hit in one or more screens of this group.
POLI inh: qHTS for Inhibitors of Polymerase Iota; actives 1% (n = 390,000); AID 588590, 2011; Potency, µM (top dose mostly 115 µM), without a hit: top-dose activity, negative = inhibition, usual class: inhibitors; DNA polymerase iota (Homo sapiens), Q9UNA4; Pol iota fluorescent replication assay, 10 min
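Fluorescent replication assay read twice, at 0 min and 10 min after adding 50 nM (final) substrate. Enzyme (10 nM) and compounds were first incubated 15 min at room temperature; enzyme-free buffer wells were negative controls.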
POLH inh: qHTS for Inhibitors of Polymerase Eta. DNA polymerase eta (Homo sapiens), Q9Y253. recombinant Pol eta, fluorescent DNA replication assay. Potency, µM (top dose mostly 114 µM), without a hit: top-dose activity change, negative = inhibition, usual class: inhibitors. actives 1.2% (n = 390,000). AID 588591, 2011; note: % is set by controls: 0 for no effect and ±100 for the full control effect
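Fluorescent replication assay: 50 nM final substrate added after a 15 min room-temperature compound preincubation with 10 nM enzyme. Signal taken at 0 min and again at 10 min.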
Pol kappa inh: qHTS for Inhibitors of Polymerase Kappa. actives 0.53% (n = 400,000). AID 588579, 2011. Potency, µM (highest dose often 107 µM), for inactives: at the top dose activity, negative = inhibition, hits mostly inhibitors. DNA polymerase kappa (Homo sapiens), Q9UBT6. purified Pol kappa, fluorescent DNA synthesis assay, 10 min; note: % is set by controls: 0 for no effect and ±100 for the full control effect
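10 nM Pol kappa was preincubated with compounds for 15 min at room temperature. Reaction started with 50 nM (final) substrate. Fluorescence read kinetically at 0 and 10 min.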
Pol beta inh: qHTS Assay for Inhibitors of DNA Polymerase Beta; Pol beta primer extension/strand displacement, fluorescence kinetic; Potency, µM (doses to about 114 µM), without a hit: at the top dose activity change, negative = inhibition, actives largely listed as inhibitors; actives 1.3% (n = 340,000); note: % is set by controls: 0 for no effect and ±100 for the full control effect
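Pol beta (10 nM) and compounds were preincubated 15 min at room temperature, then 50 nM substrate (final) started primer extension/strand displacement. Reads were taken at 0 and 10 min; concentration-response data were fitted to a four-parameter Hill equation.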
TDP1 inh: qHTS Assay for Inhibitors of Tyrosyl-DNA Phosphodiesterase (TDP1). Tyrosyl-DNA phosphodiesterase 1 (Homo sapiens), Q9NUW8. Potency, µM (highest dose often 130 µM), for the others: at the top dose activity change, negative = inhibition, hits mostly inhibitors. actives 0.28% (n = 350,000). AID 485290, 2010. recombinant TDP1, AlphaScreen DNA substrate cleavage; note: % is set by controls: 0 for no effect and ±100 for the full control effect; nearly all actives have a fitted effect of over 40% in size
Target sequence (Q9NUW8 whole entry, looked up): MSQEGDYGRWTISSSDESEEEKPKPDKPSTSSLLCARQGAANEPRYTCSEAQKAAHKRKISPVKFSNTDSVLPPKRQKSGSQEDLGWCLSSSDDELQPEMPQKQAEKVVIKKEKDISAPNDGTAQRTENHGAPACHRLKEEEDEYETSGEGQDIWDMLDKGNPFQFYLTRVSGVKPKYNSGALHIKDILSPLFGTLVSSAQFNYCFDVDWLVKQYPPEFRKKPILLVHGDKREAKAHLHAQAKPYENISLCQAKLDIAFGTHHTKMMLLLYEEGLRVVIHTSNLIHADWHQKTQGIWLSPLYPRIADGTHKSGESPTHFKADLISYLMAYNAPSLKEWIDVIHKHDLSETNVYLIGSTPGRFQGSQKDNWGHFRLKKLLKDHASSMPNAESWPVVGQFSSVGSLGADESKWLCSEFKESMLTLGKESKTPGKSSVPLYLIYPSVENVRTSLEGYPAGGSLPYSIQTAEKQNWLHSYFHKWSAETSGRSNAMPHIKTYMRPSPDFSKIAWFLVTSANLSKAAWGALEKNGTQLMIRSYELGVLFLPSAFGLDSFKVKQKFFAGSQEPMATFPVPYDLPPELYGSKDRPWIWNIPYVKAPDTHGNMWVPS
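Here, a 5' biotin and 3' phosphotyrosine-FITC DNA oligonucleotide reports Tdp1 activity: intact substrate bridges AlphaScreen beads, while cleavage leaves a 3' phosphate and drops signal. All incubations at room temperature.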
An asterisk follows results filed as active; ? = inconclusive; nt = not tested or not shown; ! = a repeat was not active; [ ] = remark or other dose. Calls come from the whole dose curve; as a rule, active = well fitted curve in the direction sought with a large enough effect; inconclusive = small, poorly fitted or top-dose-only effect, or another doubt; inactive = no such curve, though single readings can be large; an effect the other way counts as inactive or inconclusive. Potency is the fitted concentration of half-maximal effect.

SMILES | POLI inh | POLH inh | Pol kappa inh | Pol beta inh | TDP1 inh
NS(=O)(=O)c1nn2cc(-c3ccccc3)nc2s1 | nt | nt | -17%[60.1 µM] | nt | 11%
COc1ccc(OC)c(CNS(=O)(=O)c2cc(-c3onc(C)c3C)ccc2C)c1 | ? | 1% | -24% | 18% | 0%
O=C(COC(=O)Cc1ccc(Cl)c(Cl)c1)NCc1ccco1 | 13% | -8% | -6% | nt | 0%
O=C(O)/C=C/c1ccc(S(=O)(=O)Nc2ccc(OCc3ccccc3)cc2)cc1 | -14% | -10% | -7% | ? | nt
COc1ccc(Br)cc1CNc1ccc2[nH]c(=O)[nH]c2c1 | 9% | -24% | -4% | 37% | 8%
C/C=C/c1ccc(OCc2cc(=O)n3cc(C)ccc3n2)c(OC)c1 | ? | -6% | -1% | 35µM* | 0%
O=C(N/N=C/c1ccc(-c2ccccc2[N+](=O)[O-])o1)c1cncc(Br)c1 | 58% | -16% | -18% | 31% | 8%
O=C1CN(C(=O)COC(=O)c2cccs2)c2ccccc2N1 | 13% | -21% | -19% | nt | -3%[56.1 µM]
O=C1NC(=S)N/C1=C/c1cccn1-c1ccc([N+](=O)[O-])cc1 | 56µM* | ? | ? | 7.9µM* | 1%
Oc1c(Cl)cc(CN2CCOCC2)c2cccnc12 | ? | 0% | 6% | nt | -4%[56.1 µM]
COC(=O)NNC(=O)c1ccccc1OC | 27% | -9% | 3% | -18% | 5%
CCOc1ccc(-c2nonc2NC(=O)c2oc3ccc(F)cc3c2C)cc1 | ? | -17% | ? | -1% | 1%
CCCc1cc(=O)[nH]c(-n2[nH]c3c(c2=O)CCCC3)n1 | 16µM* | -14% | -17% | 12% | 5%
Cc1ccc2c(c1)ncc[n+]2CC(=O)c1ccc(F)cc1 | 29% | nt | -9% | nt | nt
O=C(CN1C(=O)CC(c2ccco2)Sc2ccccc21)Nc1ccccc1F (centres undefined) | 45µM* | ? | -21% | -18% | 3%
O=C(NN=Cc1ccc(F)cc1)c1ccccc1NS(=O)(=O)c1cccs1 | -25% | -6% | -19% | nt | 1%
O=C(N/N=C/c1ccccc1C(=O)O)c1ccc(COc2cccc3cccnc23)cc1 | ? | 40µM* | ? | ? | 0%
O=C(O)c1ccc2c(c1)C(=O)/C(=C/c1ccccc1)C2=O | ? | 2.8µM* | 25µM* | -23% | nt
CC(C)Cn1cc(NC(=O)NCc2ccc(Cl)cc2)c2ccccc2c1=O | 27% | -6% | -12% | -15% | 6%
CN=Cc1nc(-c2ccccc2)oc1O | ? | -15% | -2% | 22% | 1%
CC(C)(C)C(=O)CN1C(=O)NC(c2ccccc2)(c2ccccc2)C1=O | 15% | -11% | 3% | 1% | 15%
NC(=O)C[C@@H]1NC(=O)[C@H](CCC(=O)O)NC(=O)c2cc([N+](=O)[O-])cc(I)c2OCC[C@@H](C(N)=O)NC1=O | -14% | 35µM* | ? | -21% | 0%
O=C(CCC(=O)c1cccs1)Nc1ccc(N2CCCCC2)cc1 | ? | 89µM* | ? | ? | 4%
Cc1nc(S/C(=C/c2ccc(-c3cc(Cl)ccc3C)o2)C(=O)O)n[nH]1 | ? | ? | ? | ? | 11%
C=CC(=O)OCCOCCOC(=O)C=C | nt | nt | nt | nt | 6%
SMILES | POLI inh | POLH inh | Pol kappa inh | Pol beta inh | TDP1 inh
Cc1ccc(C2C(C#N)=C(N)N(c3cccnc3)C3=C2C(=O)CCC3)s1 (centres undefined) | ? | 56µM* | -2%[60.1 µM] | ? | -2%
CCOC(=O)C1=C(C)N(C)C(=O)C1CC(=O)O (centres undefined) | -21% | 79µM* | -43% | -8% | 0%
CCc1cccc(NC(=O)C2CCCN(S(=O)(=O)c3cccs3)C2)c1 (centres undefined) | 79µM*! | -16% | -29% | 37% | 9%
Nn1c(SCC(=O)Nc2cc(C(F)(F)F)ccc2Cl)nncc1=O | 79µM* | ? | ? | 5% | -6%
O=C(NCc1ccccn1)c1ccc(Cn2c(=S)[nH]c3ccccc3c2=O)cc1 | 50µM* | -17% | -11% | ? | -5%
O=C(Nc1cccc(-c2nc3cccnc3s2)c1)c1cccnc1Cl | 17% | 2% | -3% | 2% | 1%
O=C(C[n+]1cccc2cccc(O)c21)c1ccc(F)cc1 | 39% | nt | 1% | nt | nt
CC(NC(=O)CSc1nc2sc3c(c2c(=O)n1-c1ccccc1)CCCC3)c1ccccc1 (centres undefined) | -11% | 10% | -5%[60.1 µM] | -2% | -5%
CNCCCCCCCCSc1nc(C(C)C)ccc1C(=O)c1cccs1 | nt | nt | -10%[19.4 µM] | nt | 7%
C[C@@]1(C(=O)O)NCCc2cc(O)c(O)cc21 | nt | nt | 1.8µM* | nt | nt
COc1ccc2[nH]c3nc(SCC(=O)Nc4ccc5c(c4)OCO5)nnc3c2c1 | ? | ? | -3% | 22µM* | -5%
O=C(CNC(=O)c1ccc2cc[nH]c2c1)OC(C(=O)Nc1cc(C(F)(F)F)ccc1Cl)c1ccccc1 (centres undefined) | nt | nt | nt | nt | 1%
COc1ccccc1C(=O)Nc1ncc2c(n1)CC(c1ccco1)CC2=O (centres undefined) | 56µM* | -16% | -34% | 40µM* | nt
O=C(c1nc2ccc(Cl)cn2c1CN1CCCC1)N1CCc2ccccc2C1 | 18µM* | 32µM* | ? | ? | -19%
O=C(O)C(O)c1ccco1 (centres undefined) | ? | 3.5µM* | 20µM* | 2.2µM* | 3%
O=C1C=C(Nc2ccc(O)cc2)C(=O)c2ccccc21 | 39% | ? | -4% | 1% | ?
O=C1ON=C(c2ccccc2)/C1=C/c1ccco1 | 22µM* | ? | 28µM* | 25µM* | 3%
O=C(O)CCc1ccc(-c2ccc(Br)cc2)n1CC(=O)O | ? | ? | -23% | 35µM* | 3%
Cc1nn(C)cc1C1C(C#N)=C(N)N(c2cccnc2)C2=C1C(=O)CCC2 (centres undefined) | 220% | -13% | -10% | 37% | 3%
NC(=O)c1c(NC(=O)COC(=O)c2ccc(O)c(Cl)c2)sc2c1CCCC2 | ? | 50µM* | -25% | nt | -6%
CC(C)C(=O)c1cn(CC(=O)NCC2CCCO2)c2ccccc12 (centres undefined) | 6% | -3% | -9% | 7% | 1%
COc1ccccc1Nc1nn2c(=O)c3ccc(C(=O)NCCc4ccccc4)cc3nc2s1 | -10% | 79µM* | 0% | ? | 3%
CCSc1nnc(NC(=O)C2Cc3ccccc3CN2C(=O)c2ccco2)s1 (centres undefined) | ? | 28µM* | ? | 22µM* | 0%
Cc1cc(C(=O)COc2cccc3cccnc23)c(C)n1C | 8% | ? | -12% | 11µM* | 11%
CCOC(=O)CNS(=O)(=O)c1cc(-c2nnc(Nc3cccc(O)c3)c3ccccc23)ccc1C | 89µM* | -7% | ? | 3% | -7%[12.3 µM]
C[C@@H]1NC(=O)[C@H](CC(N)=O)NC(=O)c2cc([N+](=O)[O-])cc(I)c2OCC[C@@H](C(=O)NC(CC(=O)O)C(N)=O)NC1=O (some centres undefined) | ? | 20µM* | 79µM* | -21% | -3%
O=C(CN1CCOCC1)Nc1ccccc1C(=O)O | 79µM* | -4% | -7% | 1% | -2%
